What all share (test): DAPPL (digital affinity profiling via proximity ligation, sequencing); 10 mM Tris-HCl pH 7.5, 50 mM NaCl, 1 mM DTT, 4% glycerol, room temperature, 30 min; GST-TFs on glutathione beads, 16-mer random dsDNA library, 0.1% formaldehyde crosslink after washing; high values mean tight binding
In one test the target is T1, FEV (Homo sapiens, UniProt Q99581 1-238).
T1 sequence: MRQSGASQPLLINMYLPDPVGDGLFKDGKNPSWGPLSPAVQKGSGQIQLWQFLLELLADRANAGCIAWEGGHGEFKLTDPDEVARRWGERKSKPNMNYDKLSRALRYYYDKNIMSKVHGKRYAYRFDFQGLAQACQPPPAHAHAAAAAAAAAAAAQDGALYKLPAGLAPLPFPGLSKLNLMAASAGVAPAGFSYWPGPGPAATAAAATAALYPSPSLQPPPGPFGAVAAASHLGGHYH
The note with it: protein: recombinant; tags: N-terminal GST; dsDNA, one strand shown. A digest of the protocol:
(§1)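 Human transcription factors fused to GST were expressed in yeast, captured on glutathione beads, given DNA barcodes and pooled with a GST-only negative control. Pools were incubated with 200 nmole of a 16-mer random double-stranded DNA library in Tris/NaCl/DTT/glycerol buffer at room temperature for 30 min. They were then washed, crosslinked with 0.1% formaldehyde, proximity-ligated (BsaI/T4 ligase, 1 h, 37 °C), PCR-amplified and sequenced on an Illumina NextSeq500. Binding signal is each 6-mer's read frequency for a factor divided by its frequency for the GST control.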

In the next test the target is ETV5 (Homo sapiens, UniProt P41161 1-510). Conditions: protein: recombinant; tags: N-terminal GST; dsDNA, one strand shown. In a few lines:
as §1

The target in another test is HSF1 (Homo sapiens, UniProt Q00613 1-529). The note with it: protein: recombinant; tags: N-terminal GST; chain copies: 3; dsDNA, one strand shown. A digest of the protocol: as §1
HSF1, sequence (Q00613 whole entry): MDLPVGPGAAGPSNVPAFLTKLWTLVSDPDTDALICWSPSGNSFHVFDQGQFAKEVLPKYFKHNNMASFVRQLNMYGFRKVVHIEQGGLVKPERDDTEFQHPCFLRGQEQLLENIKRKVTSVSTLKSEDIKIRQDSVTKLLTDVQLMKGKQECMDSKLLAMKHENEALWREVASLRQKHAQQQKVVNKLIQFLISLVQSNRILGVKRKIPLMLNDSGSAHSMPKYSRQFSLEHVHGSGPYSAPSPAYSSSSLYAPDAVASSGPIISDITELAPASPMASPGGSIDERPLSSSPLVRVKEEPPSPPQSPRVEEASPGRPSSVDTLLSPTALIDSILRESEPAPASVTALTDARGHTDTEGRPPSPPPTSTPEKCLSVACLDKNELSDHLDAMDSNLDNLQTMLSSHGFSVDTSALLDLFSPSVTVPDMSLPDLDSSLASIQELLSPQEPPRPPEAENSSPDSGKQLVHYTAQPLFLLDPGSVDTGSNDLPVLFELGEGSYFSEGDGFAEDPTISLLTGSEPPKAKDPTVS
A further test has as its target T2, SPIC (Homo sapiens, UniProt Q8N5J4 1-248).
T2 sequence: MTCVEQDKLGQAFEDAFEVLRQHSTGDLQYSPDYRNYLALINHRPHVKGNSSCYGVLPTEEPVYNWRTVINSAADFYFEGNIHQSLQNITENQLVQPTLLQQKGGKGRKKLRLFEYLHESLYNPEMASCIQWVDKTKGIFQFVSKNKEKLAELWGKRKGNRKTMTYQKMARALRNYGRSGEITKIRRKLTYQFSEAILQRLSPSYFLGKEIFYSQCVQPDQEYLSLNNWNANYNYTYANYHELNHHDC
Conditions: protein: recombinant; tags: N-terminal GST; dsDNA, one strand shown. A digest of the protocol: as §1

A further test concerns the target ELF4 (Homo sapiens, UniProt Q99607 1-663). Conditions: protein: recombinant; tags: N-terminal GST; dsDNA, one strand shown. In a few lines: as §1
In the next test the target is T3, ELK4 (Homo sapiens, UniProt P28324-2 1-405).
T3 sequence: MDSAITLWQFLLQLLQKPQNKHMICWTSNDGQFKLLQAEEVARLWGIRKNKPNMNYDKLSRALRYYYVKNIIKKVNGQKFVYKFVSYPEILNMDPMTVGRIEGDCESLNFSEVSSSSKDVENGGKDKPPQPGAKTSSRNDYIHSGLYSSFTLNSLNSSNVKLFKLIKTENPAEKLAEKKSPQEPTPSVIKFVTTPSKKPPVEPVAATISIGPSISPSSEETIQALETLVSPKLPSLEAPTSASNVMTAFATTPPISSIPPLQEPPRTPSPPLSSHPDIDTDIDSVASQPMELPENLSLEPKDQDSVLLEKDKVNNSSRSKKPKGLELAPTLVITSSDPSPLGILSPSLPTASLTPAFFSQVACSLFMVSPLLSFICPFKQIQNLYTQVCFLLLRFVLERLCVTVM
The note with it: protein: recombinant; tags: N-terminal GST; dsDNA, one strand shown. In a few lines: as §1

In the next test the target is T4, ETV2 (Homo sapiens, UniProt O00321 1-342).
T4 sequence: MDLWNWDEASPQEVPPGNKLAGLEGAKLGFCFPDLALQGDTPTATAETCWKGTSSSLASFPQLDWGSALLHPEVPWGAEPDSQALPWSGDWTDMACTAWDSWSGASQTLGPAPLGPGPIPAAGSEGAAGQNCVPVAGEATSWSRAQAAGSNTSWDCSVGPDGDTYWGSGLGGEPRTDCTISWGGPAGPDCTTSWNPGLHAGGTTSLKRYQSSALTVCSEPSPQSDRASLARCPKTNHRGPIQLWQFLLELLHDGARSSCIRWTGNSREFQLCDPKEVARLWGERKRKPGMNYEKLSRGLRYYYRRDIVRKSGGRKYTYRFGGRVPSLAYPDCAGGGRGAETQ
The note with it: protein: recombinant; tags: N-terminal GST; dsDNA, one strand shown. In a few lines:
as §1

In another test the target is T5, ELF3 (Homo sapiens, UniProt P78545 1-371).
T5 sequence: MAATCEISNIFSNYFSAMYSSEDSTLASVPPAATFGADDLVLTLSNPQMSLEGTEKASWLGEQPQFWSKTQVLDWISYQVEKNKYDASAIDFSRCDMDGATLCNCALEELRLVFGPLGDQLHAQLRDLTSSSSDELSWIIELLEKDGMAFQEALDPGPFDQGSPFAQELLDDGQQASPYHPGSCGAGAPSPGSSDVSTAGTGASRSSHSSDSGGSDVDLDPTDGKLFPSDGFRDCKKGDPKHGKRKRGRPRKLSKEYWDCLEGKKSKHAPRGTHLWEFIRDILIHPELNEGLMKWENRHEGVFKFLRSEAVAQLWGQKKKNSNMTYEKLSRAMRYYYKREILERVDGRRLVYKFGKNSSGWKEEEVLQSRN
Conditions: protein: recombinant; tags: N-terminal GST; dsDNA, one strand shown. A digest of the protocol: as §1

The target in a further test is CRX (Homo sapiens, UniProt O43186 1-299). The note with it: protein: recombinant; tags: N-terminal GST; dsDNA, one strand shown. A digest of the protocol: as §1
CRX, sequence (O43186 whole entry): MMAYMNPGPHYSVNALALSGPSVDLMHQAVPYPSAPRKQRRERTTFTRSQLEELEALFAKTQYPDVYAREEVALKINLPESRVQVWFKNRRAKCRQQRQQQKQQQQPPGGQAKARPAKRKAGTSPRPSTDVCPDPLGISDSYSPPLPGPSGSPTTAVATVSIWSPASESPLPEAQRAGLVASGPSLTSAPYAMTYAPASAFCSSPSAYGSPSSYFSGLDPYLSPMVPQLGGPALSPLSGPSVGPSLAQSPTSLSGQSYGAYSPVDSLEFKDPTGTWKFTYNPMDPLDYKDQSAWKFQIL
Another test addresses ETV1 (Homo sapiens, UniProt P50549 1-477). The note with it: protein: recombinant; tags: N-terminal GST; dsDNA, one strand shown. A digest of the protocol: as §1
A further test concerns the target T6, ERF (Homo sapiens, UniProt P50548 1-548).
T6 sequence: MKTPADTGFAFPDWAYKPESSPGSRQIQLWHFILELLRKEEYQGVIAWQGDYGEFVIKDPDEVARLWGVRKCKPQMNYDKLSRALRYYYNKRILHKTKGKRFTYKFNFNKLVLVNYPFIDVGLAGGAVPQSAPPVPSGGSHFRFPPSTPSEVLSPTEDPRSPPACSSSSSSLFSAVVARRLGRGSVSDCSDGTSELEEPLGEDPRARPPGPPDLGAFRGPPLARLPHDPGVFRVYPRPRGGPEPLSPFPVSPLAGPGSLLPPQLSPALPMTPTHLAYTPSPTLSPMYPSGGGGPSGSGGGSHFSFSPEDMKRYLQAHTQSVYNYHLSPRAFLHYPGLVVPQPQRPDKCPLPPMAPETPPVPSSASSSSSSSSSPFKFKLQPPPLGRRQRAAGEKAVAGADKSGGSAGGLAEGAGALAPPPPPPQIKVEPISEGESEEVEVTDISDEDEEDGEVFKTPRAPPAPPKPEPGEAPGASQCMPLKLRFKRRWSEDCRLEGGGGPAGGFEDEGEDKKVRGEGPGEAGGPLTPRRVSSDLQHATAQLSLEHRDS
The note with it: protein: recombinant; tags: N-terminal GST; dsDNA, one strand shown. In a few lines:
as §1

The next test concerns the target T7, ETV3L (Homo sapiens, UniProt Q6ZN32 1-361).
T7 sequence: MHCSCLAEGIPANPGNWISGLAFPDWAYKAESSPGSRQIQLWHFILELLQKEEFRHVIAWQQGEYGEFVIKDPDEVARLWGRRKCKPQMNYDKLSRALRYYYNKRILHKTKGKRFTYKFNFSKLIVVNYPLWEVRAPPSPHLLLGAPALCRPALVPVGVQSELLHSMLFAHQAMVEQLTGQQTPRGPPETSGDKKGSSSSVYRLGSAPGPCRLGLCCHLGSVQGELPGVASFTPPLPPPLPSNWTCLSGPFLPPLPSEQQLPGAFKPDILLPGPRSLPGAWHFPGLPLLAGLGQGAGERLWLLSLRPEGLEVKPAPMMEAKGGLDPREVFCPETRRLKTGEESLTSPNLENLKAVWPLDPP
The note with it: protein: recombinant; tags: N-terminal GST; dsDNA, one strand shown. In a few lines:
as §1

The target of a further test is T8, ETS2 (Homo sapiens, UniProt P15036 1-469).
T8 sequence: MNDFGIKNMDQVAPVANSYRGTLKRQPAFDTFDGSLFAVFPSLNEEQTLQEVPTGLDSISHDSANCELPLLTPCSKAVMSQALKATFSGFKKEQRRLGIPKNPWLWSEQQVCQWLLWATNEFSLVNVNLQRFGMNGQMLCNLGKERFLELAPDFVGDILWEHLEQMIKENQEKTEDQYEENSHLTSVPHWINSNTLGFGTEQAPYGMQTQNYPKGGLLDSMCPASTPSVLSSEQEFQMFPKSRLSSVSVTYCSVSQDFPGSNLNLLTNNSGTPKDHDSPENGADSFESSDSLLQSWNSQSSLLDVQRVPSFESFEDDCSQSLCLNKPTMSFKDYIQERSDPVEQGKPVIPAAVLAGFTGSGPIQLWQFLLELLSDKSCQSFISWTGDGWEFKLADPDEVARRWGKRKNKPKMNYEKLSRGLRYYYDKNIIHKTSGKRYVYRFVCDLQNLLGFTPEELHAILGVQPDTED
Conditions: protein: recombinant; tags: N-terminal GST; dsDNA, one strand shown. In a few lines: as §1

In a further test the target is T9, SPDEF (Homo sapiens, UniProt O95238 1-335).
T9 sequence: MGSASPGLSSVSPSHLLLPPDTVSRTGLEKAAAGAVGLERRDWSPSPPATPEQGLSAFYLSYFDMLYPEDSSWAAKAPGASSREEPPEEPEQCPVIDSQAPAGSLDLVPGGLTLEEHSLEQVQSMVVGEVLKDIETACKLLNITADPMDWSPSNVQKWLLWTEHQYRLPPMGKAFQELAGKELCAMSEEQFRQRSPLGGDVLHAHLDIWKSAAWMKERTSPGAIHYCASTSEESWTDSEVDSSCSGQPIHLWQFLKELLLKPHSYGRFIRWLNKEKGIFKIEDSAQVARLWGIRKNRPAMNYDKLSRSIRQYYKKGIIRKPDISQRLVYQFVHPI
The note with it: protein: recombinant; tags: N-terminal GST; dsDNA, one strand shown. In a few lines: as §1

The target in a further test is T10, ETV7 (Homo sapiens, UniProt Q9Y603 1-341).
T10 sequence: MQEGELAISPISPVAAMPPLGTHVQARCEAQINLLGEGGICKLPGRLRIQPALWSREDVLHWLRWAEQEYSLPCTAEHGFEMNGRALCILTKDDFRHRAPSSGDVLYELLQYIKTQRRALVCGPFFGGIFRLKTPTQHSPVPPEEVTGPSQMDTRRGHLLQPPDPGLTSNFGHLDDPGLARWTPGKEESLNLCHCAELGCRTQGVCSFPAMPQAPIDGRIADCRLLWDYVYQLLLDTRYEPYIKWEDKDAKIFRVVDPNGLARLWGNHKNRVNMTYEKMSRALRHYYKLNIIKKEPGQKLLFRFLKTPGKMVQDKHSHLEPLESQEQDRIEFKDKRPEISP
The note with it: protein: recombinant; tags: N-terminal GST; dsDNA, one strand shown. In a few lines: as §1

Another test has as its target T11, ELF5 (Homo sapiens, UniProt Q9UKW6-2 1-255).
T11 sequence: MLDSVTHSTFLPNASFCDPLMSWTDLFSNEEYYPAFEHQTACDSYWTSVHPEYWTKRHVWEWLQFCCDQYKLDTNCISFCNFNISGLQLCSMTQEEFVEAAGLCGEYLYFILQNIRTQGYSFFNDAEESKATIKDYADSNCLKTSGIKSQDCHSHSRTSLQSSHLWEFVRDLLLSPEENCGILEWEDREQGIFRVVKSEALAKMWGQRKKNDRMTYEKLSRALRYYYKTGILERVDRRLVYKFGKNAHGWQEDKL
The note with it: protein: recombinant; tags: N-terminal GST; dsDNA, one strand shown. In a few lines:
as §1

The target of the next test is T12, ETV3 (Homo sapiens, UniProt P41162-2 1-143).
T12 sequence: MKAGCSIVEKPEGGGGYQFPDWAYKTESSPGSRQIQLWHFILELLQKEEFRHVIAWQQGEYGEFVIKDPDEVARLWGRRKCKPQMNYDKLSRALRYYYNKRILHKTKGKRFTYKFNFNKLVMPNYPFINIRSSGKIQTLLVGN
Conditions: protein: recombinant; tags: N-terminal GST; dsDNA, one strand shown. In a few lines:
as §1

Another test deals with ETV6 (Homo sapiens, UniProt P41212 1-452). The note with it: protein: recombinant; tags: N-terminal GST; dsDNA, one strand shown. In a few lines:
as §1

This is an account of results in PMC7862700, “An all-to-all approach to the identification of sequence-specific readers for epigenetic DNA modifications on cytosine”.

ETV1, sequence (P50549 whole entry): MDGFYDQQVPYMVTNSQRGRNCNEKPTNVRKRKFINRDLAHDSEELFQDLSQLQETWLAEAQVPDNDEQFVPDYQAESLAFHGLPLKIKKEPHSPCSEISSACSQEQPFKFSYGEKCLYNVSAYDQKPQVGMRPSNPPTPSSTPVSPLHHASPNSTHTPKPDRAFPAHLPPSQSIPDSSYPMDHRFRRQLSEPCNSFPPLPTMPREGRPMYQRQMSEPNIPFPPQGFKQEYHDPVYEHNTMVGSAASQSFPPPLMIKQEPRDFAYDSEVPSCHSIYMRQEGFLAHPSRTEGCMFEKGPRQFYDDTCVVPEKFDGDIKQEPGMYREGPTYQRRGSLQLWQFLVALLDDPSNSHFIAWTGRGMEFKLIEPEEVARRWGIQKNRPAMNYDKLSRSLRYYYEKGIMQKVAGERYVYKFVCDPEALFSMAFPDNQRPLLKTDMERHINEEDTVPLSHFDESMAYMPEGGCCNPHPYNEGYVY
ELF4, sequence (Q99607 whole entry): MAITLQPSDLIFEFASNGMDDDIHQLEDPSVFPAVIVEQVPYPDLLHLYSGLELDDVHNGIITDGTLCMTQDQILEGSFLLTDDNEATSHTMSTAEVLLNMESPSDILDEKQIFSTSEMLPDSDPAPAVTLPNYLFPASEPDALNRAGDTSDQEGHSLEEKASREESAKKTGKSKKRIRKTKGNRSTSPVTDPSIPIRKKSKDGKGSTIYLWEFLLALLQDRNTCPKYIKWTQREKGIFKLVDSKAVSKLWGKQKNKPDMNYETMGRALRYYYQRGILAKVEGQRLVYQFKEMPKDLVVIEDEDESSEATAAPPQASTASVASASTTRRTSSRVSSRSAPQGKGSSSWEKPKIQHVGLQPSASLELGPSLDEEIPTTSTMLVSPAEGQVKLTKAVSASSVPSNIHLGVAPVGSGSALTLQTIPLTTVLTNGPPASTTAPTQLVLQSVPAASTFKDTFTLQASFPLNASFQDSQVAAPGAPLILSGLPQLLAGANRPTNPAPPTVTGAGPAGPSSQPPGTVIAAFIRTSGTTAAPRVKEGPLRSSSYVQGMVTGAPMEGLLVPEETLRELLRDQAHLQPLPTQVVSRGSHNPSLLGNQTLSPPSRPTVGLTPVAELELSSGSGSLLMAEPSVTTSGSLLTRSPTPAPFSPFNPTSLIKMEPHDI
ETV5, sequence (P41161 whole entry): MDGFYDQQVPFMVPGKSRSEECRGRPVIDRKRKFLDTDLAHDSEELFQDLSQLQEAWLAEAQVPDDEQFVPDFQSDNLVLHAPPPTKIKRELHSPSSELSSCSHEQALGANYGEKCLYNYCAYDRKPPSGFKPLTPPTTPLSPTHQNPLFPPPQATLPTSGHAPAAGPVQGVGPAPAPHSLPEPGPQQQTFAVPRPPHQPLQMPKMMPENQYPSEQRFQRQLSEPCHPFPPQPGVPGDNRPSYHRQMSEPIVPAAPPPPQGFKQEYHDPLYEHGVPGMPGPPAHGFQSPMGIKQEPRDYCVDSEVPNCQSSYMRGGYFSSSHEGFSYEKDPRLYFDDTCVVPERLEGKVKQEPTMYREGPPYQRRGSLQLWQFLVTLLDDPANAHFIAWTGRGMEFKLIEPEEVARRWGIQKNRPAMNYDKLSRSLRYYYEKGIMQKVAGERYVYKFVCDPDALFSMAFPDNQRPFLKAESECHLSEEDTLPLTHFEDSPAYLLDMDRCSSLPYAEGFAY
ETV6, sequence (P41212 whole entry): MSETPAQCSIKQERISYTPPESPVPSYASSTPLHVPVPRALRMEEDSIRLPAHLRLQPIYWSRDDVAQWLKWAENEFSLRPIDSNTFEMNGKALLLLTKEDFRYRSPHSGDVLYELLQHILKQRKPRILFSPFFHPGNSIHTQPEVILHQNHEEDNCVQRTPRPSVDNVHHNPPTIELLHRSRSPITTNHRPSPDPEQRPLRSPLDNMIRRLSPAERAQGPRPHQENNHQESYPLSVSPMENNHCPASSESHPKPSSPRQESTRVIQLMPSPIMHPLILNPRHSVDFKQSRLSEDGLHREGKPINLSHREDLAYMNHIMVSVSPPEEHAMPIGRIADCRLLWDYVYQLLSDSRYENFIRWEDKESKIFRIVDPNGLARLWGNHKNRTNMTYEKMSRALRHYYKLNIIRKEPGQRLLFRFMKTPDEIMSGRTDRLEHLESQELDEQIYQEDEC

For the sequence ACTGCT, the binding signal is 1.48 fold enrichment (6-mer frequency, TF over GST control) with FEV; 1.41 fold enrichment (6-mer frequency, TF over GST control) with ETV5; 1.19 fold enrichment (6-mer frequency, TF over GST control) in the test with HSF1; 1.56 fold enrichment (6-mer frequency, TF over GST control) with SPIC; 1.3 fold enrichment (6-mer frequency, TF over GST control) with ELF4; 1.54 fold enrichment (6-mer frequency, TF over GST control) with ELK4. Besides, the binding signal was 1.26 fold enrichment (6-mer frequency, TF over GST control) in the test with ETV2; 1.32 fold enrichment (6-mer frequency, TF over GST control) in the test with ELF3; 1.21 fold enrichment (6-mer frequency, TF over GST control) with CRX; 1.33 fold enrichment (6-mer frequency, TF over GST control) with ETV1; 1.27 fold enrichment (6-mer frequency, TF over GST control) with ERF; 1.41 fold enrichment (6-mer frequency, TF over GST control) with ETV3L. Besides, the binding signal in the test with ETS2 was 1.38 fold enrichment (6-mer frequency, TF over GST control); with SPDEF, 1.26 fold enrichment (6-mer frequency, TF over GST control); with ETV7, 1.4 fold enrichment (6-mer frequency, TF over GST control); with ELF5, 1.33 fold enrichment (6-mer frequency, TF over GST control); with ETV3, 1.42 fold enrichment (6-mer frequency, TF over GST control); in the test with ETV6, 1.33 fold enrichment (6-mer frequency, TF over GST control).
